Reference: PubChem BioAssay AID1851 (National Center for Advancing Translational Sciences (NCATS), 2009)
Screen size: about 16,000 compounds; about 5,800 (36%) were called active. Inconclusive results (about 23%) are left out. Some of the results follow. A number with no mark means an inactive call. The call rests on the fitted dose curve; in most records, active means well fitted curve in the direction sought with a large enough effect; inconclusive means small, poorly fitted or top-dose-only effect, or effect the other way; inactive means no such curve, though single readings can be large or run the other way.

target: Cytochrome P450 2C19 (Homo sapiens) (UniProt P33261); test: Cytochrome panel assay with activity outcomes; details: recombinant CYP, pro-luciferin dealkylation, luminescence, p450-cyp2c19; series mostly up to 57.1 µM; activity, negative = inhibition: at the top concentration
Sequence (P33261 whole entry, looked up): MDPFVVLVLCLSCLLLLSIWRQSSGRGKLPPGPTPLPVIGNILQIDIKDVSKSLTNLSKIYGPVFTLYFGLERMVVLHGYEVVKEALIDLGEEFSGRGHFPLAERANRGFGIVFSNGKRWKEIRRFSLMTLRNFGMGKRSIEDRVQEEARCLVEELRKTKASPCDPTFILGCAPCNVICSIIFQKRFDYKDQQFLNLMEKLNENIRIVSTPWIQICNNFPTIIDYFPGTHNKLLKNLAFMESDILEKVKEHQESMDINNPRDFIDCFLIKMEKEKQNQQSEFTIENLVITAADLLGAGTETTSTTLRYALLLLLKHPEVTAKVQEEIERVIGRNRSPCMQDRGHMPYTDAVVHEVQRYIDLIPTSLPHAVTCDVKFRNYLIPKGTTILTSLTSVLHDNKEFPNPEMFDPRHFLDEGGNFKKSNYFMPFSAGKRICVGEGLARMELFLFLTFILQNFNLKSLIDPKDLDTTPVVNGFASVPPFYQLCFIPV
On the % scale 0 is the no-effect control and ±100 the full control effect.

SMILES	activity, negative = inhibition	AC50
Cc1cc(Cl)ccc1OCC(=O)Nc1nc(N)nc(N)n1	8.03% [at 11.4 µM]	
O=C(Nc1ccc2oc(=O)c(C(=O)O)cc2c1)Oc1ccccc1	18.7% [at 11.4 µM]	
O=C(NCc1ccccc1)c1ccc2c(c1)C(=O)N(CC1CCCO1)C2=O (configuration not stated)	-23.3%	
CCOc1ccc(Cl)cc1CNCCNCC(C)O (configuration not stated)	23.2%	
COc1ccc(C(=O)Oc2cc(/C=N/NS(=O)(=O)c3ccc(C)cc3)ccc2OC)cc1		1.78 µM (active)
CC(=O)NCCNc1cc(-c2ccccc2CN(C)C)ncn1	-7.92%	
CCN(CC)c1ncnc2c1sc1nc(C)cc(C)c12		14.1 µM (active)
O=C(c1cnccn1)N1CCC[C@@]2(CCN(Cc3ccncc3)C2)C1		10 µM (active)
COc1ccccc1CN1CC2(CCN(S(C)(=O)=O)CC2)C1	20.8%	
COc1ccc(-c2cc(C(F)(F)F)nc(NC3CCCC3)n2)cc1OC		22.4 µM (active)
CS(=O)(=O)Nc1ccc([N+](=O)[O-])cc1Oc1ccccc1	-27.8% [at 25.6 µM]	
C=C[C@H](N)CCC(=O)O		inactive
Cc1ccccc1-c1cncnc1NCc1ccccc1		2 µM (active)
c1ccc(CNc2ncnc3ccc(-c4ccc5c(c4)OCO5)cc23)cc1		3.16 µM (active)
COc1cccc(-c2nccc(N(C)Cc3ccco3)n2)c1		5.01 µM (active)
COc1cccc(Cn2c(=O)cnc3cnc(N(C)C)nc32)c1		2.51 µM (active)
Cc1cnc(CNc2cc(-c3ccc(C(=O)N(C)C)cc3)ncn2)cn1	13.1%	
CN(C)c1ncc2nc(-c3ccc(Cl)cc3)c(=O)n(Cc3ccc(F)cc3)c2n1	-31.2%	
CCOC(=O)C1CCN(Cc2cnc(Oc3ccc(OC)cc3)s2)CC1		7.94 µM (active)

SMILES	activity, negative = inhibition	AC50
Cc1c(/C=C2\SC(=O)N(CC(=O)Nc3ccc4c(c3)OCO4)C2=O)c2ccccc2n1C		2.51 µM (active)
COC(=O)c1ccc(NC(=S)N2CCN(Cc3cccc(C)c3)CC2)cc1		4.47 µM (active)
C=CCn1c(SCC(=O)N2CCc3ccccc3C2)nc2ccccc2c1=O		1.58 µM (active)
CCOC(=O)COc1ccc(/C=C/[N+](=O)[O-])c(OCC(=O)OCC)c1		6.31 µM (active)
CCNc1ncc2nc(-c3ccc(OC)cc3)c(=O)n(-c3ccc(OC)cc3)c2n1	9.96%	
CC(=O)c1cc2ccccc2oc1=O	-33.4% [at 25.6 µM]	
NC(=O)c1ccc(NC(=O)C2CCCO2)cc1 (configuration not stated)	-17.7%	
Cc1noc(C)c1-c1ccc2ncnc(N(C)Cc3ccco3)c2c1		5.01 µM (active)
CC1(C)Cc2c(ccc3ccccc23)C(=O)N1		10 µM (active)
COCCn1c(C)cc2c(c1=O)C(c1ccccc1F)C(C#N)=C(N)O2 (configuration not stated)	17.4%	
O=S(=O)(c1ccccc1)N1CCC[C@@]2(CCN(c3cccc(-c4ccccc4)c3)C2)C1		inactive
CC(=O)NCCNc1ncncc1-c1ccccc1CN(C)C	-8.79%	
COc1ccc(NC(=O)N2CC[C@@]3(CCCN(C(C)=O)C3)C2)cc1	-14.5%	
C=CCOC(=O)C1=C(C)NC(SC)=C(C#N)C1c1cccs1 (configuration not stated)		0.178 µM (active)
COc1ccc(C(=O)N2CCC3(CC2)CCN(c2ncccn2)CC3)cc1	-25.9%	
CN1CCN(CC(O)c2ccccc2)CC1 (configuration not stated)	-12.4%	
C[C@H](N)C(=O)O	30.8%	
O=C1Nc2ccc([N+](=O)[O-])cc2C1(O)N1CCCCCC1 (configuration not stated)		10 µM (active)
O=C(Nc1cccnc1)C1COc2ccccc2O1 (configuration not stated)		11.2 µM (active)

SMILES	activity, negative = inhibition	AC50
O=C(Oc1ccccc1)N1CCC2(CC1)CN(c1ccncc1)C2		7.94 µM (active)
COc1nc(C)nc(Cl)c1NC1=NCCN1		inactive
C#CCCCO/N=C1/[C@H]2O[C@@H]2[C@@H](O)[C@H]2[C@H]1CCn1c(=O)n([C@@H](CC)c3ccccc3)c(=O)n12	-6.75% [at 11.4 µM]	
CN(C)c1ncc2ncc(=O)n(Cc3cccs3)c2n1		10 µM (active)
OCCn1cnc2c(SCc3ccccc3)ncnc21	12.6% [at 11.4 µM]	
C=CC[n+]1c(-c2ccc(C)cc2)csc1NNC(=O)Nc1ccccc1		5.01 µM (active)
Cn1c(=O)c(-c2ccc(Cl)cc2)nc2cnc(N3CCOCC3)nc21	-5.23%	
COc1cc(O)oc1C=Nc1ccc(C(F)(F)F)cc1		7.08 µM (active)
COCCn1c(=O)c(-c2ccc(Cl)cc2)nc2cnc(Nc3ccccc3)nc21	16.1%	
O=c1c(-c2ccc(F)cc2)nc2cnc(N3CCOCC3)nc2n1C1CC1	2.66%	
COc1ccc(NC(=O)N2CCCC3(CCN(C(=O)c4cccn4C)CC3)C2)cc1	-8.93%	
COC(=O)c1cccc(C(=O)Nc2ccc(C)cc2)n1		11.2 µM (active)
N#CCCn1nnc2ccccc21	-23.8%	
Cc1nn(C)c(Cl)c1NC(=O)OCc1ccc(Cl)cc1Cl		2.24 µM (active)
O=C(c1ccc2c(c1)N(Cc1ccc(F)cc1)C(=O)CS2)N1CCOCC1		7.08 µM (active)
OCCN1CCN(CCOc2cccc(Cl)c2)CC1	28.5%	
COc1ccc(C(=O)O/N=C/c2ccc(S(=O)c3ccc(Cl)cc3)nc2)cc1 (configuration not stated)		14.1 µM (active)
CCOC(=O)CNS(=O)(=O)c1cc(-c2nn(C)c(=O)c3ccccc23)ccc1C		3.16 µM (active)
CCC(=O)c1ccc2c(c1)N(CCCN(C)C)c1ccccc1S2	-7.66%	
